Test results as given in PubChem BioAssay AID1159580 (chemical genetic matrix, 2015).
Where “and” joins values, the source holds several entries; their conditions need not be identical. Equal values may be shown once. The campaign covered roughly 5,500 compounds. About 2,000 (36%) were called active. About 18% were inconclusive and are not listed. Rule as the data show it: active = normalized growth mostly below about 0.91 (no sharp cut-off); inconclusive = no clear call, values can overlap the other calls; inactive = mostly above about 0.92. This is one part of the list.

Test: chemical genetic growth profiling, strain panel (AID 1159580);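 also: tested at 20 µM; growth read once vehicle control cultures reached saturation at 30 °C; 1 = growth at the plate median or of vehicle wells; lower values mean less growth of the strain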
Conditions: S. cerevisiae deletion strains, growth OD

Measured: normalized growth

Cc1ccc(C(C)C)cc2c(C)ccc1-2
inactive: locus YAL013W, strain DEP1, stronger effect = lower value 1 | locus YAL021C, strain ccr4, stronger effect = lower value 1 | locus YAL026C, strain drs2, stronger effect = lower value 1.02 | locus YAL030W, strain snc1, stronger effect = lower value 1 | locus YBL061C, strain skt5, stronger effect = lower value 1 | locus YBR009C, strain hhf1, stronger effect = lower value 0.999 | locus YBR021W, strain FUR4, stronger effect = lower value 1.01 | locus YBR023C, strain chs3, stronger effect = lower value 1 | locus YBR171W, strain sec66, stronger effect = lower value 1.02 | locus YBR229C, strain ROT2, stronger effect = lower value 1 | locus YBR231C, strain swc5, stronger effect = lower value 1 | locus YBR279W, strain paf1, stronger effect = lower value 1.01 | locus YCL011C, strain gbp2, stronger effect = lower value 1.01 | locus YCL016C, strain dcc1, stronger effect = lower value 0.985 | locus YCL029C, strain bik1, stronger effect = lower value 1.03 | locus YCL061C, strain MRC1, stronger effect = lower value 1.01 | locus YCL069W, strain vba3, stronger effect = lower value 0.996 | locus YCR088W, strain abp1, stronger effect = lower value 1.01 | locus YDL005C, strain med2, stronger effect = lower value 1.01 | locus YDL035C, strain GPR1, stronger effect = lower value 1 | locus YDL040C, strain nat1, stronger effect = lower value 0.99 | locus YDL074C, strain BRE1, stronger effect = lower value 0.944 | locus YDL101C, strain DUN1, stronger effect = lower value 0.991 | locus YDL134C, strain PPH21, stronger effect = lower value 0.984 | locus YDL185W, strain tfp1, stronger effect = lower value 1.02 | locus YDL192W, strain arf1, stronger effect = lower value 1.02 | locus YDR001C, strain nth1, stronger effect = lower value 1 | locus YDR069C, strain doa4, stronger effect = lower value 1 | locus YDR101C, strain arx1, stronger effect = lower value 1.02 | locus YDR137W, strain rgp1, stronger effect = lower value 0.978 | locus YDR159W, strain sac3, stronger effect = lower value 1.05 | locus YDR162C, strain NBP2, stronger effect = lower value 1 | locus YDR195W, strain ref2 0.975 | locus YDR297W, strain sur2, stronger effect = lower value 1 | locus YDR318W, strain mcm21, stronger effect = lower value 1.01 | locus YDR334W, strain swr1, stronger effect = lower value 1 | locus YDR335W, strain msn5, stronger effect = lower value 0.997 | locus YDR388W, stronger effect = lower value 1.03 | locus YDR392W, strain spt3, stronger effect = lower value 0.906 | locus YDR502C, strain sam2, stronger effect = lower value 1 | locus YEL003W, strain gim4, stronger effect = lower value 0.998 | locus YEL037C, strain rad23, stronger effect = lower value 1 | locus YEL061C, strain CIN8 (second series), stronger effect = lower value 1 | locus YEL061C, strain CIN8, stronger effect = lower value 0.998 | locus YER015W, strain faa2, stronger effect = lower value 1 | locus YER016W, strain bim1, stronger effect = lower value 1 | locus YER110C, stronger effect = lower value 1.04 | locus YER111C, strain swi4, stronger effect = lower value 1.01 | locus YER155C, strain BEM2 (second series), stronger effect = lower value 0.998 | locus YER155C, strain BEM2, stronger effect = lower value 1.01 | locus YER167W, strain BCK2, stronger effect = lower value 0.988 | locus YFR010W, strain ubp6, stronger effect = lower value 1.01 | locus YGL078C, strain dbp3, stronger effect = lower value 1.02 | locus YGL086W, strain mad1, stronger effect = lower value 0.994 | locus YGL167C, strain pmr1, stronger effect = lower value 1.01 | locus YGL173C, strain kem1, stronger effect = lower value 1.01 | locus YGL227W, strain vid30, stronger effect = lower value 1.01 | locus YGL240W, strain doc1, stronger effect = lower value 1.01 | locus YGL248W, strain PDE1, stronger effect = lower value 1 | locus YGL253W, strain hxk2, stronger effect = lower value 1.03 | locus YGR078C, strain PAC10, stronger effect = lower value 0.948 | locus YGR135W, strain pre9, stronger effect = lower value 1.03 | locus YGR252W, strain gcn5, stronger effect = lower value 1.02 | locus YHR013C, strain ard1, stronger effect = lower value 1.02 | locus YHR027C, strain rpn1, stronger effect = lower value 1 | locus YHR030C, strain SLT2, stronger effect = lower value 1 and 0.968 | locus YHR079C, strain IRE1 (second series), stronger effect = lower value 1.02 | locus YHR079C, strain IRE1, stronger effect = lower value 0.977 | locus YHR094C, strain hxt1, stronger effect = lower value 1.02 | locus YHR129C, strain ARP1, stronger effect = lower value 1 | locus YHR142W, strain chs7, stronger effect = lower value 1.02 | locus YHR200W, strain rpn10, stronger effect = lower value 1.02 | locus YIL066C, strain RNR3, stronger effect = lower value 0.986 | locus YIL073C, strain SPO22, stronger effect = lower value 1.09 | locus YIL125W, strain kgd1, stronger effect = lower value 1.01 | locus YIR030C, strain dcg1, stronger effect = lower value 1.02 | locus YJL092W, strain hpr5, stronger effect = lower value 1 | locus YJL095W, strain BCK1 (second series), stronger effect = lower value 1 | locus YJL095W, strain BCK1, stronger effect = lower value 0.972 and 1.03 | locus YJL115W, strain asf1, stronger effect = lower value 0.992 | locus YJL129C, strain trk1, stronger effect = lower value 1.01 | locus YJL134W, strain LCB3, stronger effect = lower value 1 | locus YJL154C, strain vps35, stronger effect = lower value 0.999 | locus YJL164C, strain tpk1, stronger effect = lower value 0.991 | locus YJL166W, strain qcr8, stronger effect = lower value 0.994 | locus YJL168C, strain set2, stronger effect = lower value 1.02 | locus YJL187C, strain SWE1 (second series), stronger effect = lower value 0.995 | locus YJL187C, strain SWE1, stronger effect = lower value 1.01
